PubChem BioAssay (NCI)
This is part of a sample that, as a whole, favours compounds with a hit. Of some 83,000 tested, about 20% had one in any assay.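 96-well plates, one dose, 48 hours. Percent growth reported; active if below 10.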 Calls of active or inactive are those of the source.

How the values were obtained:
Experiment in all cases: NCI-60 one-dose screen, 48 h (100 = growth as untreated, 0 = no growth, -100 = all killed)
Conditions in all cases: 10 µM unless noted
RPMI-8226 leukemia = system: RPMI-8226 leukemia
OVCAR-8 ovarian = system: OVCAR-8 ovarian
OVCAR-5 ovarian = system: OVCAR-5 ovarian
OVCAR-4 ovarian = system: OVCAR-4 ovarian
IGROV1 ovarian = system: IGROV1 ovarian
OVCAR-3 ovarian = system: OVCAR-3 ovarian
HS 578T breast = system: HS 578T breast
NCI/ADR-RES ovarian = system: NCI/ADR-RES ovarian
T-47D breast = system: T-47D breast
BT-549 breast = system: BT-549 breast
MDA-MB-435 melanoma = system: MDA-MB-435 melanoma
SW-620 colon = system: SW-620 colon
MCF7 breast = system: MCF7 breast
HCT-116 colon = system: HCT-116 colon
HCC-2998 colon = system: HCC-2998 colon
KM12 colon = system: KM12 colon
SK-OV-3 ovarian = system: SK-OV-3 ovarian

Measured: growth

COC(=O)c1ccc(CSc2nnc(-c3c(C)nc4ccc(C)cn34)o2)cc1
inactive: RPMI-8226 leukemia 88.4% | OVCAR-8 ovarian 103% | OVCAR-5 ovarian 106% | OVCAR-4 ovarian 94% | IGROV1 ovarian 109% | OVCAR-3 ovarian 119% | HS 578T breast 105% | NCI/ADR-RES ovarian 89.7% | T-47D breast 89.4% | BT-549 breast 100% | MDA-MB-435 melanoma 102% | SW-620 colon 108% | MCF7 breast 85.9% | HCT-116 colon 99.3% | HCC-2998 colon 87% | KM12 colon 110%

O=c1[nH][n+](-c2ccc(Cl)cc2)no1
inactive: RPMI-8226 leukemia 79.2% | OVCAR-8 ovarian 69.9% | OVCAR-4 ovarian 83.5% | SK-OV-3 ovarian 86.8% | IGROV1 ovarian 70.5% | OVCAR-3 ovarian 86.8% | T-47D breast 26.9% | BT-549 breast 91.8% | MDA-MB-435 melanoma 30.8% | SW-620 colon 40.8% | MCF7 breast 58.4% | HCT-116 colon 84.5% | HCC-2998 colon 32.4% | KM12 colon 31.3%

O=C1c2cccc(NCCN=Cc3cc([N+](=O)[O-])ccc3O)c2C(=O)c2c(NCCN=Cc3cc([N+](=O)[O-])ccc3O)cccc21
active: RPMI-8226 leukemia 7.36%
inactive: OVCAR-8 ovarian 78.5% | OVCAR-5 ovarian 86.3% | OVCAR-4 ovarian 69.3% | IGROV1 ovarian 73.5% | OVCAR-3 ovarian 85.1% | HS 578T breast 53.9% | NCI/ADR-RES ovarian 99.9% | T-47D breast 75.8% | BT-549 breast 107% | MDA-MB-435 melanoma 99.3% | SW-620 colon 29.8% | MCF7 breast 20.8% | HCT-116 colon 33.3% | KM12 colon 46.8%

Cc1cc(C(=O)c2ccccc2)c(C)c2c1[nH]c1ccc(Cl)cc12
inactive: OVCAR-8 ovarian 21.9% | OVCAR-5 ovarian 43.5% | OVCAR-4 ovarian 43.5% | SK-OV-3 ovarian 38% | IGROV1 ovarian 19.1% | HS 578T breast 33.2% | T-47D breast 63.5% | SW-620 colon 26.3% | MCF7 breast 13.1% | HCC-2998 colon 21.8%
active: OVCAR-3 ovarian -51% | NCI/ADR-RES ovarian 7.25% | BT-549 breast 5.82% | MDA-MB-435 melanoma -25.4% | HCT-116 colon 5.1% | KM12 colon 0.781%

Cc1c(C(=O)OC(=NC2CCCCC2)NC2CCCCC2)sc2c1c(=O)nc1c(C#N)n[nH]n12
inactive: OVCAR-8 ovarian 104% | OVCAR-5 ovarian 75.8% | OVCAR-4 ovarian 105% | SK-OV-3 ovarian 106% | IGROV1 ovarian 84.6% | OVCAR-3 ovarian 105% | HS 578T breast 104% | NCI/ADR-RES ovarian 106% | T-47D breast 109% | BT-549 breast 121% | MDA-MB-435 melanoma 117% | SW-620 colon 107% | MCF7 breast 103% | HCT-116 colon 104% | HCC-2998 colon 100% | KM12 colon 110%

O=C(Nc1ccc(Cl)cc1)Nc1ccc(Cl)c(C(F)(F)F)c1
inactive: OVCAR-8 ovarian 19.9% | OVCAR-4 ovarian 30.6% | IGROV1 ovarian 29.8% | HS 578T breast 19.7% | BT-549 breast 14.4%
active: RPMI-8226 leukemia -32.9% | SK-OV-3 ovarian -27.1% | OVCAR-3 ovarian 4.12% | NCI/ADR-RES ovarian -37.1% | T-47D breast -5.38% | MDA-MB-435 melanoma -5.12% | SW-620 colon 5.74% | MCF7 breast 9.91% | HCT-116 colon 2.77% | HCC-2998 colon -34.8% | KM12 colon 3%

O=C(/C=C/c1cccc(O)c1)c1cccc(-n2cc(-c3ccc4ccccc4c3)[nH]c2=O)c1
active: OVCAR-5 ovarian -42.6% | OVCAR-4 ovarian -76.2% | OVCAR-3 ovarian -73.2% | HS 578T breast -11% | NCI/ADR-RES ovarian -39.3% | T-47D breast -22.5% | BT-549 breast -29.8% | MDA-MB-435 melanoma -15.6% | SW-620 colon -55.1% | MCF7 breast -32.2% | HCT-116 colon -100% | KM12 colon -72%
inactive: OVCAR-8 ovarian 13.5% | SK-OV-3 ovarian 19.6% | IGROV1 ovarian 85.7% | HCC-2998 colon 44.3%

O=S(=O)(NCCCNc1cc(-c2c(-c3cccc(O)c3)nc3sccn23)ccn1)c1cccc(Cl)c1
inactive: OVCAR-8 ovarian 17.1% | OVCAR-4 ovarian 35.2% | SK-OV-3 ovarian 49.1% | IGROV1 ovarian 40.5% | OVCAR-3 ovarian 32.7% | HS 578T breast 32.5% | NCI/ADR-RES ovarian 76.7% | BT-549 breast 21.5% | MDA-MB-435 melanoma 27.4% | SW-620 colon 48.4% | MCF7 breast 55.5% | HCT-116 colon 33.5% | HCC-2998 colon 58.2% | KM12 colon 32.4%
active: RPMI-8226 leukemia 5.17% | T-47D breast 6.58%

CN1C(=O)N(C)C2C1NN=c1s/c(=C\c3ccccc3)c(=O)n12 (stereo not drawn)
active: OVCAR-3 ovarian 8.76% | MDA-MB-435 melanoma -26.1%
inactive: OVCAR-8 ovarian 60% | OVCAR-5 ovarian 66.6% | OVCAR-4 ovarian 66.6% | SK-OV-3 ovarian 47.6% | IGROV1 ovarian 46.4% | HS 578T breast 40.7% | NCI/ADR-RES ovarian 32.5% | T-47D breast 37.9% | BT-549 breast 55.5% | SW-620 colon 21.7% | MCF7 breast 15.4% | HCT-116 colon 22.5% | HCC-2998 colon 82.5% | KM12 colon 23.3%

Clc1cccc(Cl)c1C(Nc1nc2ccccc2s1)Nc1nc2ccccc2s1
active: RPMI-8226 leukemia 5.02% | IGROV1 ovarian -15.1%
inactive: OVCAR-8 ovarian 108% | OVCAR-4 ovarian 84.6% | SK-OV-3 ovarian 94.2% | OVCAR-3 ovarian 114% | HS 578T breast 106% | NCI/ADR-RES ovarian 108% | T-47D breast 95.7% | BT-549 breast 92.1% | MDA-MB-435 melanoma 107% | SW-620 colon 106% | MCF7 breast 91.3% | HCT-116 colon 99.1% | HCC-2998 colon 117% | KM12 colon 98.7%

NC(N)=Nc1nc2ccccc2n2c1nc1ccccc12
inactive: OVCAR-8 ovarian 25.5% | OVCAR-5 ovarian 54.3% | OVCAR-4 ovarian 36% | SK-OV-3 ovarian 32.9% | IGROV1 ovarian 20.3% | OVCAR-3 ovarian 43.3% | HS 578T breast 43.8% | NCI/ADR-RES ovarian 63.1% | T-47D breast 40.7% | BT-549 breast 83% | MDA-MB-435 melanoma 33.3% | SW-620 colon 24.9% | HCT-116 colon 18.2% | HCC-2998 colon 46.3% | KM12 colon 33.6%
active: MCF7 breast 8.98%

C[C@@H]1N=C(c2ccc3ccccc3n2)Nc2nc3ccccn3c2C1=O
inactive: RPMI-8226 leukemia 93.8% | OVCAR-8 ovarian 101% | OVCAR-5 ovarian 106% | OVCAR-4 ovarian 89.5% | IGROV1 ovarian 66.3% | OVCAR-3 ovarian 109% | HS 578T breast 97.7% | NCI/ADR-RES ovarian 93.6% | T-47D breast 90.2% | BT-549 breast 88.8% | MDA-MB-435 melanoma 104% | SW-620 colon 99% | MCF7 breast 76.7% | HCT-116 colon 95.5% | HCC-2998 colon 101% | KM12 colon 95.3%

COc1ccc(-c2nc(SCCC(C)C)nc(N/N=C\c3cccc([N+](=O)[O-])c3)c2C#N)cc1
inactive: OVCAR-8 ovarian 39.7% | OVCAR-5 ovarian 38.4% | SK-OV-3 ovarian 63.4% | IGROV1 ovarian 38.8% | NCI/ADR-RES ovarian 56.2% | T-47D breast 27.5% | BT-549 breast 63.2% | MDA-MB-435 melanoma 56.3% | SW-620 colon 15.5% | MCF7 breast 35.6% | HCT-116 colon 23.5% | HCC-2998 colon 52% | KM12 colon 27.1%
active: OVCAR-4 ovarian -13.3% | OVCAR-3 ovarian -30.4% | HS 578T breast 9.44%

OC(c1cccc(-n2ccc(C(F)(F)F)n2)c1)c1cnccc1NC1CCCCCC1 (stereo not drawn)
active: RPMI-8226 leukemia -33.4% | OVCAR-8 ovarian 6.25% | MDA-MB-435 melanoma -77.4% | SW-620 colon -86.4% | MCF7 breast -14.4% | HCT-116 colon -79.4% | HCC-2998 colon -88.8% | KM12 colon -47.1%
inactive: OVCAR-4 ovarian 40.8% | IGROV1 ovarian 38.5% | OVCAR-3 ovarian 52.4% | HS 578T breast 49.8% | NCI/ADR-RES ovarian 30% | T-47D breast 22.6% | BT-549 breast 82.5%

O=C1/C(=C2/C=Nc3ccccc32)N(O)c2ccccc21
active: MDA-MB-435 melanoma -95.3%
inactive: RPMI-8226 leukemia 38.9% | OVCAR-8 ovarian 62.1% | OVCAR-4 ovarian 50% | SK-OV-3 ovarian 98.8% | IGROV1 ovarian 48.1% | OVCAR-3 ovarian 34.8% | HS 578T breast 87.7% | NCI/ADR-RES ovarian 55.2% | T-47D breast 19.5% | BT-549 breast 78.1% | SW-620 colon 75.4% | MCF7 breast 40.3% | HCT-116 colon 49.8% | HCC-2998 colon 113% | KM12 colon 73.1%

Cc1ccc(N2CCN(C(=S)c3cccs3)CC2)cc1
inactive: OVCAR-8 ovarian 100% | OVCAR-5 ovarian 96.8% | OVCAR-4 ovarian 107% | SK-OV-3 ovarian 106% | IGROV1 ovarian 99.3% | OVCAR-3 ovarian 113% | HS 578T breast 124% | NCI/ADR-RES ovarian 112% | T-47D breast 86.2% | BT-549 breast 74.2% | MDA-MB-435 melanoma 109% | SW-620 colon 108% | MCF7 breast 89.3% | HCT-116 colon 93.2% | HCC-2998 colon 94.3% | KM12 colon 113%

COc1ccc(NC(=O)CSc2nnc(-c3cc(-c4ccccc4)nc4ccccc34)n2-c2ccccc2)cc1
inactive: RPMI-8226 leukemia 90.1% | OVCAR-8 ovarian 90.4% | OVCAR-4 ovarian 90.3% | SK-OV-3 ovarian 102% | IGROV1 ovarian 92.5% | OVCAR-3 ovarian 103% | HS 578T breast 94.7% | NCI/ADR-RES ovarian 91.8% | T-47D breast 78.4% | MDA-MB-435 melanoma 99.2% | SW-620 colon 101% | MCF7 breast 89.1% | HCT-116 colon 92.6% | HCC-2998 colon 107% | KM12 colon 98.1%

Cc1ccc(Cl)cc1NC(=O)c1cc2ccccc2cc1O
active: RPMI-8226 leukemia -58.2% | OVCAR-8 ovarian 7.85% | OVCAR-5 ovarian -5.91% | OVCAR-4 ovarian 3.71% | IGROV1 ovarian -5.94% | OVCAR-3 ovarian -25.9% | HS 578T breast -21% | NCI/ADR-RES ovarian -27.9% | T-47D breast -12.1% | BT-549 breast -15.6% | MDA-MB-435 melanoma -7.31% | SW-620 colon -1.12% | MCF7 breast -21.5% | HCT-116 colon -10.7% | KM12 colon -29.4%

C(=N\Nc1ncc(-c2cc3cc4c(cc3o2)OCO4)s1)/c1ccco1
inactive: RPMI-8226 leukemia 30.9% | OVCAR-8 ovarian 23.7% | OVCAR-5 ovarian 58% | OVCAR-4 ovarian 32.5% | IGROV1 ovarian 30.2% | HS 578T breast 70.6% | NCI/ADR-RES ovarian 34.7% | T-47D breast 35.2% | BT-549 breast 48.6% | MDA-MB-435 melanoma 69% | MCF7 breast 13.7% | HCC-2998 colon 62.7% | KM12 colon 15.8%
active: OVCAR-3 ovarian 8.65% | SW-620 colon 2.26% | HCT-116 colon -13.6%
